BoNT-F LC inh – BoNT F light chain protease inhibition | Multiplex microsphere protease cleavage assay, flow cytometry | 360,000 tested, 0.22% active | AID 588497 | inhibition, % at 10 µM; in the data active = inhibition above about 35%, passing the limit was not always enough; inconclusive = no clear call, values can overlap the other calls
3CLpro inhibitor – SARS-CoV 3CLpro protease inhibition; recombinant SARS-CoV 3CLpro, quenched FRET peptide cleavage; inhibition, % at 6 µM; 290,000 tested, 0.14% active; AID 1706; in the data active = inhibition above about 12%
BoNT A protease – BoNT A light chain protease inhibition; AID 588499; inhibition, % at 10 µM; multiplex microsphere protease substrate cleavage, flow cytometry; 360,000 tested, 0.17% active
Bead autofluor – flagged as autofluorescent in microsphere protease counterscreen. fluorescence intensity (concentration not given with the values). 360,000 tested, 3.1% active. AID 624483. compound autofluorescence counterscreen, microsphere flow cytometry; stronger effect = higher value; in the data active = fluorescence intensity above about 16000; inconclusive = no clear call, values can overlap the other calls
CCHF vOTU inh – blocks the CCHF virus ovarian tumor domain protease. CCHFV vOTU protease, Pep-AMC fluorescence. inhibition, % at 11.5 µM. 370,000 tested, 0.55% active; in the data active = inhibition above about 30%
Anthrax LF inh2 – blocks Bacillus anthracis lethal factor protease | 360,000 tested, 0.12% active | inhibition, % at 10 µM | multiplex microsphere protease cleavage assay, LF | AID 588501
Hits are given with their value; . = inactive; ? = inconclusive; / = no result given. Most compounds without a hit are left out; they make up all but 3.9% or so of the library. Cut-off read from the data, not from the text of the source, unless noted: active = inhibition above about 30%; inconclusive = no clear call, values can overlap the other calls; inactive = below that.

SMILES	BoNT-F LC inh	3CLpro inhibitor	BoNT A protease	Bead autofluor	CCHF vOTU inh	Anthrax LF inh2
CCOC(=O)N1CCN(c2cc(N3CCN(CC)CC3)c(F)cc2[N+](=O)[O-])CC1C (stereo unspecified)	.	.	.	18259	.	.
O=C(Cc1ccccc1)Nc1cccc(N2CCCC2)c1	.	.	?	22002	.	.
O=c1nc2s/c(=C\c3ccco3)c(=O)n2nc1Cc1ccc(F)cc1	.	.	.	25032	.	.
CCOC(=O)Cn1c(=NC(=O)c2cc(-c3cccs3)nc3ccccc23)sc2cc(S(N)(=O)=O)ccc21	.	.	.	.	.	.
Cc1cc(C(=O)Nc2c(F)cc(F)cc2Br)c(C)o1	.	.	.	17675	.	.
Cc1cc(C)c(S(=O)(=O)N2CCN(C(=O)c3cc(=O)[nH]c4ccccc34)CC2)c(C)c1	.	/	.	.	.	.
CCCC1CCC2(CCC(=O)N2CCSc2ccccc2)CC1 (stereo unspecified)	/	/	/	/	.	/
O=C(Nc1ccc(F)cc1)C1CCN(c2nnnn2-c2ccccc2)CC1	.	.	?	19751	.	.
CCOC(=O)c1ccc(NC(=O)CSc2nnc(SCc3cccc4ccccc34)s2)cc1	/	/	/	/	.	/
C=CCSC1=C(C#N)C2(CCCCC2)C(C#N)C(=O)N1 (stereo unspecified)	.	.	?	19902	.	.
CN1CCN(c2nc3c(c(=O)[nH]c(=O)n3C)n2CCSc2nc3ccccc3s2)CC1	.	.	.	.	.	.
Cc1cc(C)cc(OC(C)CCN2CCC(C(O)(c3ccccc3)c3ccccc3)CC2)c1 (stereo unspecified)	/	/	/	/	.	/
COc1ccc(-c2cc(-c3c(O)c(OC)c4occc4c3OC)[nH]n2)cc1	.	.	?	21696	.	.
COc1ccccc1CNC(=O)NC1CCN(CC(=O)Nc2ccc3c(c2)OCCO3)CC1	/	/	/	/	.	/
COC(=O)[C@]12C[C@H](CC(=O)N3CCN(C(=O)C4CC4)CC3)C(=O)N(Cc3ccco3)C1=C[C@H](C(C)C)O[C@@H]2C1CC1	/	/	/	/	.	/
CCOC(=O)c1sc(NC(=O)C2CC2)nc1C	.	.	.	.	.	.
COc1ccc(-n2c(SCC(=O)Nc3ccc4c(c3)OCO4)nc3ccccc3c2=O)cc1	.	.	.	23540	.	.
Nc1ncnc2c1ncn2[C@@H]1O[C@H](CNC(=O)OC[C@@H](N)Cc2ccccc2)[C@@H](O)[C@H]1O	.	/	.	.	.	.
O=C(Nc1ccccc1)c1ccn[nH]1	.	.	.	.	.	.
O=C(COc1ccccc1)n1nc(-c2ccc(Cl)cc2)nc1NCc1ccco1	.	.	.	21640	.	.
COc1ccc(CCNC(=O)c2cc(-c3ccccc3OC)on2)cc1OC	.	.	?	24479	.	.
COC(=O)C1=C(C)NC(C)=C(C(=O)OC)C1/C=C/c1ccccc1	.	.	.	20052	.	.
O=C(Nc1ccon1)c1ccccc1Cl	.	.	.	.	.	.
COC(=O)Nc1ccc(S(=O)(=O)NCCO)cc1	.	.	.	18225	.	.
CCOC(=O)c1c(-c2cccs2)csc1NC(=O)c1ccco1	.	.	.	.	.	.
SMILES	BoNT-F LC inh	3CLpro inhibitor	BoNT A protease	Bead autofluor	CCHF vOTU inh	Anthrax LF inh2
CCCCNC(=S)NNC(=O)c1ccco1	.	.	.	16637	.	.
COn1c(SCc2ccc(Cl)cc2)nc2ccccc2c1=O	.	.	?	22710	.	.
C=CCN1C(=O)[C@@H](CC(=O)N2CCSCC2)[C@]2(C(=O)OCC)CCCCC/C=C/12	/	/	/	/	.	/
C[C@H]1C2CC(OC(=O)Nc3ccc(C(F)(F)F)cc3)C(C2)[C@H]2CCCCN21 (stereo partly specified)	/	/	/	/	.	/
O=C(c1ccc(Cl)c(Cl)c1)c1cnc(Nc2ccccc2)s1	.	.	.	16510	.	.
Cc1cnc(NC(=O)CSc2nnc3ncccn23)s1	.	.	.	.	.	.
CC(CCN1CCC(C(O)(c2ccccc2)c2ccccc2)CC1)Oc1ccc(OC(F)(F)F)cc1 (stereo unspecified)	/	/	/	/	.	/
CCN(CC)S(=O)(=O)c1cccc(-c2nnc(SCC(=O)NC3CCCCCCC3)n2N)c1	.	.	.	21228	.	.
COC(=O)[C@]12C[C@H](CC(=O)N3CCCCC3)C(=O)N(Cc3ccc4c(c3)OCO4)C1=C[C@H](C(C)C)O[C@@H]2C1CC1	/	/	/	/	.	/
Cc1cc[n+]2c3c(cccc13)CCC2	.	.	.	20480	.	.
Cc1ccc(/C=N/NC(=O)CSc2nnc(-c3ccccc3)n2-c2ccc(Cl)cc2)o1	.	.	.	.	.	.
Cc1cccc(NC(=O)C2CCCN2S(=O)(=O)c2cccc3cccnc23)c1C (stereo unspecified)	/	/	/	/	.	/
O=c1c(CN2CCN(Cc3ccccc3)CC2)coc2ccc(Cl)cc12	.	.	.	19830	.	.
COc1ccc(C2CC(=O)C(c3ccc(C(C)=O)cc3)=CN2Cc2ccccc2)cc1 (stereo unspecified)	/	/	/	/	.	/
COc1ccc(N=c2oc3c(OC)cccc3cc2C(=O)NCc2ccco2)c(OC)c1	.	.	.	21143	/	.
Nc1nnc(SCc2ccc(Cl)cc2)s1	.	.	.	.	.	.
C=CCn1c(SCc2cccc3ccccc23)nnc1-c1cccnc1	.	.	.	21679	.	.
COc1ccc2c(c1)CN1CN(Cc3ccccc3)S(=O)(=O)CC21 (stereo unspecified)	/	/	/	/	.	/
CCc1ccc(N2CC(C(=O)Nc3cccnc3)CC2=O)cc1 (stereo unspecified)	.	.	.	.	.	.
Oc1ccc2ccccc2c1C=Nn1c(-c2n[nH]c3c2CCC3)n[nH]c1=S	/	/	/	/	.	/
COc1cc(OC)c(C2=NOC(C(=O)N3CCCc4ccccc43)C2)cc1Cl (stereo unspecified)	.	.	.	23619	.	.
COc1ccc(N2CCN(c3oc(-c4ccccc4OC)nc3C#N)CC2)cc1	.	.	.	21565	/	.
C1CCN(c2nc3nonc3nc2N2CCCCC2)CC1	.	.	.	24347	/	.
CCCc1cc(-c2n[nH]c(C)c2-c2ccc(C(=O)OCC)o2)c(O)cc1O	.	.	.	19356	.	.
O=C(NCc1cccs1)c1nn2cccnc2c1Cl	.	.	.	.	.	.
CN(C)c1ccc(NC(=O)c2sc(SCC(=O)Nc3nccs3)nc2N)cc1	.	.	.	23476	.	.
O=C(CSc1nnc(COc2ccccc2)n1-c1ccccc1)Nc1ccc(S(=O)(=O)Nc2nccs2)cc1	/	/	/	/	.	/
C[C@H]1COc2cccc(N3CCCC3)c2S(=O)(=O)N1C	/	/	/	/	.	/
COC(=O)C1CCN(C(=O)c2ccccc2Oc2ccccc2)CC1	.	.	.	20014	.	.
CCOC(=O)c1ncn2c1C(=O)OC2(C)C	.	.	?	19113	.	.
